Nine compounds from ChEMBL document CHEMBL3988442, “University of Dundee, Small-Polar-MMV Screening Library” (2021) can be followed below.

Parameters in all cases: scale not given: direction of the effect not stated beside the values
Experiment [1] addresses Protein translocase subunit SecA (Escherichia coli (strain K12)) (UniProt P10408). Nature of the experiment: Assay to Identify E. coli SecA ATPase Inhibitors. It is filed as functional. To be noted: 30 µM.
In experiment [2] the target is T1, Ubiquitin-activating enzyme e1, putative (Leishmania donovani (strain BPK282A1)) (UniProt E9BSI1).
T1 sequence (whole entry): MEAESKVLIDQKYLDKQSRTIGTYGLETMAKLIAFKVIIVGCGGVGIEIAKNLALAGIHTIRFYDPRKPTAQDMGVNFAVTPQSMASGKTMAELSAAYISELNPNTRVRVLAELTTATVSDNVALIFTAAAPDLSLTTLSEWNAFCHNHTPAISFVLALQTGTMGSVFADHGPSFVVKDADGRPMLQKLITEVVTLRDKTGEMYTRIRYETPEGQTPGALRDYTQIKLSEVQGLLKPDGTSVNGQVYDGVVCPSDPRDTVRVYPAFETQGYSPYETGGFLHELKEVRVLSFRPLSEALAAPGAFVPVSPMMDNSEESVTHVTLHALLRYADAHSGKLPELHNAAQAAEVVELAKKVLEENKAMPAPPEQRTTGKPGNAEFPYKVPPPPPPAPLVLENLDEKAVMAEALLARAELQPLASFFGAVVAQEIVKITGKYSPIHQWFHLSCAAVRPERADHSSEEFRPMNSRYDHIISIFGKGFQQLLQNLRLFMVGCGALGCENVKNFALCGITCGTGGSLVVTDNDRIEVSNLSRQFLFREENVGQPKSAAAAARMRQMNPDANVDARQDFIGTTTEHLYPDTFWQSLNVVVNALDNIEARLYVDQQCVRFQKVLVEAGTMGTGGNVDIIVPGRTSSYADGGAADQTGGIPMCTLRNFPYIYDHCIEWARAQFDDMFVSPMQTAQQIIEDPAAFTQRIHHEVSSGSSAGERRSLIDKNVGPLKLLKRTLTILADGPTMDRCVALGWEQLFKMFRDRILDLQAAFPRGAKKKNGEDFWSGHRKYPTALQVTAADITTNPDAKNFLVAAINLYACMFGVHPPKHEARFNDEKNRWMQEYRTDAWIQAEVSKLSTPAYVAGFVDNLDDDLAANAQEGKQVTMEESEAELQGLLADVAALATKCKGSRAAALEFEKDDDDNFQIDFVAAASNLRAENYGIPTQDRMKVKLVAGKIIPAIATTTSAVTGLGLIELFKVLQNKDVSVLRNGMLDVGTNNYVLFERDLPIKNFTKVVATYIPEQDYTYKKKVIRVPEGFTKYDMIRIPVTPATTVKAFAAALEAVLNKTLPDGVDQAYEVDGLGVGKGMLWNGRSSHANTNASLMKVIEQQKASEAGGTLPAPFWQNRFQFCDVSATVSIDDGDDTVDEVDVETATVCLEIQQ
Nature of the experiment: Leishmania donovani Ubiquitin Activating Enzyme (LdE1). It is filed as functional. As to conditions: 30 µM.

Experiment [3] has as its target Sialic acid-binding Ig-like lectin 9 (Homo sapiens) (UniProt Q9Y336). The experiment is described as follows: Hs-Siglec9 ALPHAscreen SOP 20170721. To be noted: 10 µM. On the technique in general: In Alpha technology, singlet oxygen from a donor bead excites a nearby acceptor bead.
The test system of the next experiment is Trypanosoma cruzi. Nature of the experiment: Trypanosoma cruzi phosphomannomutase and mannose-1-phosphate guanylyltransferase assay. It is filed as functional. As to conditions: 10 µM.
In experiment [4] the target is T2, Arginase-2, mitochondrial (Homo sapiens) (UniProt P78540).
T2 sequence (whole entry): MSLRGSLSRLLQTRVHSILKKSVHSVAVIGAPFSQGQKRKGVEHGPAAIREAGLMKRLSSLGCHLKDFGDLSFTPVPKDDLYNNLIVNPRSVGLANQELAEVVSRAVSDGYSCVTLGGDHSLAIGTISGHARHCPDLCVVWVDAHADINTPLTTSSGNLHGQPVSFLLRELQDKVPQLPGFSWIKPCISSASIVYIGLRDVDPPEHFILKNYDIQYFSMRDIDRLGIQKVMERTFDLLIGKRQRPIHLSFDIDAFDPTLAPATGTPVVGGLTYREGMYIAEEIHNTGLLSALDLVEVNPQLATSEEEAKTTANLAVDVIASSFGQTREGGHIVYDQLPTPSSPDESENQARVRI
The experiment is described as follows: in vitro enzyme assay to detect the production of urea directly proportional to the activity of Arginase II. Further: in the data most compounds retested in dose-response had high values. It is filed as functional. To be noted: 33.3 µM.

Experiment [5] addresses T3, Proteasome subunit beta (Trypanosoma cruzi) (UniProt O96673).
T3 sequence (whole entry): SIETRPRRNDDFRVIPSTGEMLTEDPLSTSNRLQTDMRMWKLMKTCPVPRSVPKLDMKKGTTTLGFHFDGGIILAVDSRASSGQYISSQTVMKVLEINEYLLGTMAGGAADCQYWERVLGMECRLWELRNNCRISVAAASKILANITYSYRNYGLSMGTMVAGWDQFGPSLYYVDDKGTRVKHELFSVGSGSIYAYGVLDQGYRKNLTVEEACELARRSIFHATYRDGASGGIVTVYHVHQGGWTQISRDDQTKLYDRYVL
The experiment is described as follows: Trypanosoma cruzi proteasome chymotrypsin-like activity (TcProtChymo) assay. Further: in the data most compounds retested in dose-response had high values. As to conditions: 9.37 µM. It is filed as functional.

The species named for a further experiment is Homo sapiens. The experiment is described as follows: To identify inhibition of the IFN signalling (Jak-Stat) pathway via expression of an eGFP reporter gene under the control of an IFN-stimulated response element (ISRE) containing MxA promoter. It is filed as functional. As to conditions: 30 µM. (In general: In a reporter assay the amount or activity of a reporter protein is the signal.)

Experiment [6] addresses T4, Tyrosyl-tRNA synthetase, putative (Trypanosoma cruzi (strain CL Brener)) (UniProt Q4DSP6).
T4 sequence (whole entry): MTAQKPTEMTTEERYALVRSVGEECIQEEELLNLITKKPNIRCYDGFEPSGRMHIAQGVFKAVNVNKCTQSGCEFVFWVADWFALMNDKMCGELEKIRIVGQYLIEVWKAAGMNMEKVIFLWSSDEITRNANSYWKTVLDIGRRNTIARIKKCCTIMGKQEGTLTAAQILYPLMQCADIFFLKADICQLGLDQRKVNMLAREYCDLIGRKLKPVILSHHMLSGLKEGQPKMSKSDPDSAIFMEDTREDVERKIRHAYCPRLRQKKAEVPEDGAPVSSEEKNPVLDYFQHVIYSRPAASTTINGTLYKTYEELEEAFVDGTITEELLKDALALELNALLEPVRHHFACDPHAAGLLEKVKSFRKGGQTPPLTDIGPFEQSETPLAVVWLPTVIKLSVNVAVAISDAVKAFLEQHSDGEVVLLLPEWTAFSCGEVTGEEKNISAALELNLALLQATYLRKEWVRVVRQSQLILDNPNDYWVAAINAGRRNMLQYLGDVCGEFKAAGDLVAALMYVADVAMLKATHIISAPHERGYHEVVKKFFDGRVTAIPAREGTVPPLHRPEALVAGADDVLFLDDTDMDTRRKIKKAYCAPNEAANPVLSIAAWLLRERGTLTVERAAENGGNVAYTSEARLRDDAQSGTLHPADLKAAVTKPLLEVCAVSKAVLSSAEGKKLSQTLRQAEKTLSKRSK
Nature of the experiment: Trypanosoma cruzi tyrosyl tRNA synthetase (TcYRS) _High Tyrosine SOP. Further: in the data most compounds retested in dose-response had high values. It is filed as functional. As to conditions: 30 µM.

Experiment [7] concerns the target T4, Tyrosyl-tRNA synthetase, putative (Trypanosoma cruzi (strain CL Brener)). The experiment is described as follows: Trypanosoma cruzi tyrosyl tRNA synthetase (TcYRS) SOP. It is filed as functional. As to conditions: 30 µM.
Experiment [8] has as its target Chromo domain-containing protein 1 (Saccharomyces cerevisiae (strain ATCC 204508 / S288c) (Baker's yeast)) (UniProt P32657). Nature of the experiment: ScCHD-1 Enzyme Inhibition Assay. Further: in the data most compounds retested in dose-response had high values. It is filed as functional. As to conditions: 30 µM.
Experiment [9] has as its target AMP-activated protein kinase, AMPK (Homo sapiens) (UniProt P54646+O43741+P54619+Q9UGJ0+Q9Y478+Q13131+Q9UGI9). Nature of the experiment: AMP-dependent Kinase enzyme assay. An in vitro enzyme assay that detects ADP turnover that is directly proportional to AMPK activity. This uses naive AMPK that is activated during the assay with MK-8722. It is filed as functional. As to conditions: 30 µM.

Molecules are shown by their SMILES. For part of these data: Results with a measured potency or affinity are listed apart.

Chain of Protein translocase subunit SecA (Escherichia coli (strain K12)) (P10408 whole entry): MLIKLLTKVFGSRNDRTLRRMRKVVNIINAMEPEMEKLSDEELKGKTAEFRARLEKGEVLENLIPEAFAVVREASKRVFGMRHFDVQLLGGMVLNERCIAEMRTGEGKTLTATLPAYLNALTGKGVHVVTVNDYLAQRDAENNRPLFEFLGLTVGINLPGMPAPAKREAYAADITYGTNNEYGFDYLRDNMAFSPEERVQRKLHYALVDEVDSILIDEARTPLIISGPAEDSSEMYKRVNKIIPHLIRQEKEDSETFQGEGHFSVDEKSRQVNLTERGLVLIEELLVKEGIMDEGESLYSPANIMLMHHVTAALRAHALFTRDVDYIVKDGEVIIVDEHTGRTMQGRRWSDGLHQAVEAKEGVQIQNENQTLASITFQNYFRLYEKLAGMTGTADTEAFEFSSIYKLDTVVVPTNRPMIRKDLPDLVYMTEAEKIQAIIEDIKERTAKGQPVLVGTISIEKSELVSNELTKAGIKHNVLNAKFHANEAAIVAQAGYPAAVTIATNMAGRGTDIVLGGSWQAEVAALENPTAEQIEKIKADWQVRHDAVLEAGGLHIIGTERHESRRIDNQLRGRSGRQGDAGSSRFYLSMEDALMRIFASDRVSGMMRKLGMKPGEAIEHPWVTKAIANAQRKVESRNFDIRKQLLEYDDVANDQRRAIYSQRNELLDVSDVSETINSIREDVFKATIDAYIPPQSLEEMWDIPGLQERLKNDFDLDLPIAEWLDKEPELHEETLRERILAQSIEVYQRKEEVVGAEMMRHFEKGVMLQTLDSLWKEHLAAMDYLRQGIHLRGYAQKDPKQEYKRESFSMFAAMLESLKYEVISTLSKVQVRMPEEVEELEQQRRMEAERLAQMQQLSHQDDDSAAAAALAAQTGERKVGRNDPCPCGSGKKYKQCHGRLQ
Chain of Sialic acid-binding Ig-like lectin 9 (Homo sapiens) (Q9Y336 whole entry): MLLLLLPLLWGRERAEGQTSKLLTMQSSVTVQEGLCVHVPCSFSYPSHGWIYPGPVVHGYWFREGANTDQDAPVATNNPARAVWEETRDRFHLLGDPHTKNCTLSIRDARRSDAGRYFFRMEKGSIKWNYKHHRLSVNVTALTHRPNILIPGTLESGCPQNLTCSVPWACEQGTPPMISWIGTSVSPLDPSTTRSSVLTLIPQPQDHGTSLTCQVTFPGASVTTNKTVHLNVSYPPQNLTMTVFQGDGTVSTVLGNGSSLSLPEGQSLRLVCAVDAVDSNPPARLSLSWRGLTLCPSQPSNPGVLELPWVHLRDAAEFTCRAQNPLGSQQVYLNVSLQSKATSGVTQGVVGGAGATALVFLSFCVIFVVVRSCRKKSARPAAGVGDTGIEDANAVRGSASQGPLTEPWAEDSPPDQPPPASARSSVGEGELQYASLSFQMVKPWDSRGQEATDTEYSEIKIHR
Chain of Chromo domain-containing protein 1 (Saccharomyces cerevisiae (strain ATCC 204508 / S288c) (Baker's yeast)) (P32657 whole entry, the tested form may be a part): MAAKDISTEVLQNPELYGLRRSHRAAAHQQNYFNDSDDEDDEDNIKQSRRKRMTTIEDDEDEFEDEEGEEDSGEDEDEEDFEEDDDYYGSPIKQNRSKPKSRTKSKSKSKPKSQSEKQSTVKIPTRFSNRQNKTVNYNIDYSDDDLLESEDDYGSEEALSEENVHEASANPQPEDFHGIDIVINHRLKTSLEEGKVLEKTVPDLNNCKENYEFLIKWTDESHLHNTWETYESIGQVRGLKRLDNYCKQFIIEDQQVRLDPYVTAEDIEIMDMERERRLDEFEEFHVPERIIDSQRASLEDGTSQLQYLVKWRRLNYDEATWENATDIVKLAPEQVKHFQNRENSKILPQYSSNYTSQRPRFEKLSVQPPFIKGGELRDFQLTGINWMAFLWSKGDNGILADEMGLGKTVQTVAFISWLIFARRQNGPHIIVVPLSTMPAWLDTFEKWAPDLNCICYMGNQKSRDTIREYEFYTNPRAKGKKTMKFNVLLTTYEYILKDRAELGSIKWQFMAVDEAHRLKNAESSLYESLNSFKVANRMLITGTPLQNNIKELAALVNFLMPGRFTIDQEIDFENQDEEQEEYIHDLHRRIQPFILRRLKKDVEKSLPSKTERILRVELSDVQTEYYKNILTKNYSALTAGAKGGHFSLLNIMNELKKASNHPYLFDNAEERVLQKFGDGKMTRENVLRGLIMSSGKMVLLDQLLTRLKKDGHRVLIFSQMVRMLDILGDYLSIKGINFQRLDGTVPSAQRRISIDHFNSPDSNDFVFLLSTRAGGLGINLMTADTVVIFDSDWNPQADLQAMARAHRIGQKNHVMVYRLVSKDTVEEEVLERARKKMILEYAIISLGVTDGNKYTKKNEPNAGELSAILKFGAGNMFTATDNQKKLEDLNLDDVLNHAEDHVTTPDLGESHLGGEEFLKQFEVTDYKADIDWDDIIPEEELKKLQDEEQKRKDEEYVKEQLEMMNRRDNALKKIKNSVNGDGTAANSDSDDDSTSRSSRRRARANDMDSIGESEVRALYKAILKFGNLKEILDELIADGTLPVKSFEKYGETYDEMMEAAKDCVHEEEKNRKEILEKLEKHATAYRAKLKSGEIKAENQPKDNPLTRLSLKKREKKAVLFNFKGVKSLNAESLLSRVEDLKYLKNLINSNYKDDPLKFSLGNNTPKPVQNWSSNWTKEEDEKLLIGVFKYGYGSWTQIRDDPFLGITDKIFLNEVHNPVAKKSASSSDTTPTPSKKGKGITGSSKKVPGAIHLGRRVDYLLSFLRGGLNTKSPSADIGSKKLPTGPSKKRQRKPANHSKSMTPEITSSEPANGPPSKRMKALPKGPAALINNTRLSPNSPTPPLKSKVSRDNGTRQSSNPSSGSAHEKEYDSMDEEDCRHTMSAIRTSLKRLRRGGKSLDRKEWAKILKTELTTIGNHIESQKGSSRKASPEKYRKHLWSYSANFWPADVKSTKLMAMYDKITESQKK

`CN(C)c1cc(C(=O)N2CCCN(Cc3cscn3)CC2)ccn1`: the Percent Effect in experiment [1] was -2%; in experiment [2], 7.79%; in [3] it was 1.09%; with Trypanosoma cruzi, 2.05%; in [4], 6.76%; in experiment [5], -4.39%. Also, the Percent Effect in the experiment filed under Homo sapiens was 1.34%; in [6] it was 6.86%; in experiment [7] it was 16.5%; in experiment [8], -5.32%.
`CCc1nc(CC(=O)N2CCCC2Cn2cccn2)cs1` (stereo unspecified): the Percent Effect in experiment [1] was -2.88%; in experiment [2], 2.67%; in experiment [3], 6.12%; with Trypanosoma cruzi it was 0.402%; in experiment [4], 4.43%; in experiment [5], 6.19%. In addition, the Percent Effect was -17.2% in the experiment listed under Homo sapiens, 2.63% in [6], 7.69% in experiment [7] and -10% in experiment [8].
As to `O=C(c1ccc(F)cc1)N1CCC2(CCCN2CC2CC2)CC1`, the Percent Effect in experiment [1] is -2.9%; in [2], 9.09%; in experiment [3], -6.13%; in the experiment on Trypanosoma cruzi, -6.57%; in [4], 5.94%; in experiment [5], 14%. For the same compound, the Percent Effect in the experiment filed under Homo sapiens is 11.5%; in [6], 0.966%; in experiment [7], 0%; in [8] it was -3.47%.
On to `O=C(CN1CCCS1(=O)=O)NCCOc1ccc2c(c1)CCC2`, for which the Percent Effect in experiment [1] is -6.62%; in experiment [2] it was 2.56%; in experiment [3], 4.23%; in the experiment with Trypanosoma cruzi it was 3.66%; in experiment [4] it was 5.74%; in experiment [5], -10.2%. Moreover, the Percent Effect in the experiment listed under Homo sapiens is 6.45%; in experiment [6] it was 1.44%; in [7], 6.02%; in [8] it was -2.78%.
Take `Cn1ncc2c1NC(=O)CC2c1ccc(O)cc1` (stereo unspecified): the Percent Effect is -7.41% in [1]; 0% in experiment [2]; -2.98% in experiment [3]; -8.63% with Trypanosoma cruzi; -6.64% in [4]; 11.3% in [5]. In addition, the Percent Effect was 30.7% in the experiment listed under Homo sapiens, 0.532% in experiment [6], 4.88% in [7] and -4.05% in experiment [8].
Take `CN1CCC(NC(=O)c2cc(F)cc(Cl)c2O)C1=O` (stereo unspecified): the Percent Effect in [9] is 11.4%.
As for `Cc1ccc(NC2CCN(C(=O)c3cccc4ncccc34)CC2)nn1`, the Percent Effect in experiment [1] is -3.89%; in experiment [2], 5.33%; in [3], -2.08%; in the experiment with Trypanosoma cruzi, -0.803%; in experiment [4], 3.99%; in experiment [5], -1.61%. The Percent Effect in the experiment listed under Homo sapiens was 9.09%; in experiment [6] it was 13.2%; in [7] it was 15.4%; in experiment [8], -8.9%.
`COCC1CC2(CCN(Cc3ccc(OC)cc3)CC2)CN1C(C)C` (stereo unspecified): the Percent Effect is -6.15% in experiment [1]; -9.09% in [2]; -0.064% in [3]; -1.66% in the experiment on Trypanosoma cruzi; -4.05% in [4]; 0.0883% in [5]. Also, the Percent Effect in the experiment filed under Homo sapiens was -19.4%; in [6], 0.526%; in experiment [7], 2.56%; in experiment [8], 1.65%.
Take `Cc1nccc(CN2CC[C@H](Oc3cccc(F)c3)[C@@](C)(O)C2)n1`: the Percent Effect in [1] was -2.64%; in experiment [2] it was 14.7%; in experiment [3] it was 6.31%; in the experiment with Trypanosoma cruzi, -0.197%; in experiment [4] it was 3.1%; in [5] it was 0.657%. In addition, the Percent Effect is 2.7% in the experiment listed under Homo sapiens, 7.41% in experiment [6], 15% in experiment [7] and -17.3% in experiment [8].
